34 compounds from PubChem BioAssay (Tox21) can be followed below.

The nature of test [1]: qHTS assay to identify small molecule antagonists of the glucocorticoid receptor (GR) signaling pathway - cell viability counter screen (AID 720693). Note: nearly all actives have a fitted effect of over 55% in size. Note: potency is the fitted concentration of half-maximal effect. On the technique in general: Quantitative high-throughput screening tests each substance at several concentrations.
Test [2] can be described thus: qHTS assay for identifying genotoxic compounds that show differential cytotoxicity against isogenic chicken DT40 cell lines with known DNA damage response pathways - wild type cell line (AID 743012). Note: nearly all actives have a fitted effect of over 60% in size. Note: potency is the fitted concentration of half-maximal effect. Put shortly: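 Quantitative HTS on parental DT40 cells: 40 h compound treatment at 37 C/5% CO2, with viability then determined by CellTiter-Glo luminescence. Values serve as the DNA repair-proficient reference for differential cytotoxicity.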

The nature of test [3]: qHTS assay for identifying genotoxic compounds that show differential cytotoxicity against isogenic chicken DT40 cell lines with known DNA damage response pathways - Rad54/Ku70 mutant cell line (AID 743015). Note: nearly all actives have a fitted effect of over 60% in size. Note: potency is the fitted concentration of half-maximal effect.
Test [4] in a line: qHTS assay to identify small molecule antagonists of the androgen receptor (AR) signaling pathway - cell viability counter screen (AID 743033; note: nearly all actives have a fitted effect of over 45% in size).
Test [5] in a line: qHTS assay to identify small molecule antagonists of the androgen receptor (AR) signaling pathway using the MDA cell line - cell viability counter screen (AID 743041; note: nearly all actives have a fitted effect of over 45% in size). An outline of the steps:
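Same-well cytotoxicity was assessed by CellTiter-Fluor in MDA-kb2 AR-luc cells after 16 h of compound treatment under R1881 agonism.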

The target in test [6] is Androgen receptor (Homo sapiens) (UniProt P10275). The experiment in a line: qHTS assay to identify small molecule antagonists of the androgen receptor (AR) signaling pathway (AID 743035; active = well fitted inhibition curve with a large enough effect in the signal ratio in the repeat runs, not every such curve was filed as active; the % refers to the signal ratio; note: potency is the fitted concentration of half-maximal effect). Put shortly:
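Cell line: GeneBLAzer AR-UAS-bla GripTite (HEK293). Stimulus: R1881 added after compound. Exposure: 16 h, 37C, 5% CO2. Readout: LiveBLAzer B/G FRET fluorescence after 2 h at room temperature.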

Test [7] has the same target. Nature of the test: qHTS assay to identify small molecule antagonists of the androgen receptor (AR) signaling pathway using the MDA cell line (AID 743042; note: nearly all actives have a fitted effect of over 55% in size). An outline of the steps: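 MDA-kb2 breast carcinoma cells carrying MMTV-luciferase (AR/GR responsive) were co-treated with compounds and the agonist R1881 for 16 h at 37C. Inhibition read as ONE-Glo luminescence; CellTiter-Fluor fluorescence measured in parallel for cytotoxicity.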

For test [8] the target is unchanged. Nature of the test: qHTS assay to identify small molecule agonists of the androgen receptor (AR) signaling pathway (AID 743036; active = well fitted activation curve with a large enough effect in the signal ratio in the repeat runs, with a control signal flat, not every such curve was filed as active; the % refers to the signal ratio). Put shortly: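 AR-bla HEK293 cells, 2,000/well; 4 h preincubation 37C/5% CO2; compound (DMSO) 16 h at 37C; LiveBLAzer B/G FRET substrate 2 h RT; fluorescence intensity read-out.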
The target is the same in test [9]. The experiment in a line: qHTS assay to identify small molecule agonists of the androgen receptor (AR) signaling pathway using the MDA cell line (AID 743040; note: nearly all actives have a fitted effect of over 20% in size). Put shortly:
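Human breast carcinoma MDA-kb2 reporter cells (MMTV-luc, AR/GR elements) were treated for 16 h at 37C in 0% CO2 following a 5 h settling period. Signal was quantified by ONE-Glo luminescence.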

Test [10] in a line: qHTS assay for identifying genotoxic compounds that show differential cytotoxicity against isogenic chicken DT40 cell lines with known DNA damage response pathways - Rev3 mutant cell line (AID 743014). Note: nearly all actives have a fitted effect of over 55% in size.

“And” between values parts separate entries of the source, which are not always exact repeats. Equal values may be shown once. Inconclusive results are not listed. The source made the active and inactive calls. Unless noted, calls come from the whole dose curve; as a rule, active = well fitted curve in the direction sought with a large enough effect in the repeat runs; inconclusive = weak or mixed curves; inactive = no such curve, though single readings can be large; an effect the other way counts as inactive or inconclusive.

Chain of Androgen receptor (Homo sapiens) (P10275 whole entry, looked up): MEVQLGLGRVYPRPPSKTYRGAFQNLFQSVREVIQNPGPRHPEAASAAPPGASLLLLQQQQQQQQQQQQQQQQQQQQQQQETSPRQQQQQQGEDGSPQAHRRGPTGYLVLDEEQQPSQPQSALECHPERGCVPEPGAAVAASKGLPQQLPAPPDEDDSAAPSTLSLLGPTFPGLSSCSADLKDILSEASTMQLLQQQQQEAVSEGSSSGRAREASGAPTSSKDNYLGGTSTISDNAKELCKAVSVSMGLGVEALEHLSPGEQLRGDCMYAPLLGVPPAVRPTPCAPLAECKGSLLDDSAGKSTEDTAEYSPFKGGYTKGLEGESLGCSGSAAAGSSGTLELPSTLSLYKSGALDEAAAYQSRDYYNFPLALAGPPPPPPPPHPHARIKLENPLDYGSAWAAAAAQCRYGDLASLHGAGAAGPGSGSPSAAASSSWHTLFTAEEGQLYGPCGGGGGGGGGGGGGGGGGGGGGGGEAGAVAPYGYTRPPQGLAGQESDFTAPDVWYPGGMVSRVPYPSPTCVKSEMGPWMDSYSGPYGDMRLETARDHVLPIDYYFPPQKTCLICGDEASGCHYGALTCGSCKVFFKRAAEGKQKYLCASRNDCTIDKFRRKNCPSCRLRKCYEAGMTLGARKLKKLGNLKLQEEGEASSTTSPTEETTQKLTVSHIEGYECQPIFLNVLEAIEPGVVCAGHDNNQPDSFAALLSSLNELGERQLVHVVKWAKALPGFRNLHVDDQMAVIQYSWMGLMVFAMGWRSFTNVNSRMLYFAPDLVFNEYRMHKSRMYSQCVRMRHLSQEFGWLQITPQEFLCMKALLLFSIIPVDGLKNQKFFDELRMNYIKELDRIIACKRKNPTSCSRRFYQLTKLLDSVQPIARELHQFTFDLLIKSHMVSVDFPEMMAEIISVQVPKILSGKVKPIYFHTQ

`c1ccc(-n2cnnn2)cc1`: the Potency entry in test [1], in test [2], in [3], in test [4] and in [5] was “inactive” throughout.

Consider `CON=C1C[C@]2(C[C@@H]3C[C@@H](C/C=C(\C)C[C@@H](C)/C=C/C=C4\CO[C@@H]5[C@H](O)C(C)=C[C@@H](C(=O)O3)[C@]45O)O2)O[C@H](/C(C)=C/C(C)C)[C@H]1C`, for which the Potency was 7.56 µM (active) and 10.7 µM (active) in [1]; 13.3 µM (active) and 16.8 µM (active) in test [2]; 10.6 µM (active) and 13.3 µM (active) in [3]; 7.56 µM (active) in test [6]. The Potency entry in [4], in [5] and in test [7] was “inactive” each time.

On to `O=P(O)(O)CP(=O)(O)O`, for which the Potency entry in test [1], in test [2], in test [3], in [4], in test [6] and in test [8] was “inactive” each time. Further, the Potency result in test [9], in test [5] and in test [7] was “inactive” throughout.

On to `Cc1ccc(C(C)(C)c2ccc(C)cc2)cc1`, for which the Potency result in test [1], in test [2], in test [10], in test [4] and in test [5] was “inactive” each time.

Regarding `CN1[C@@H](CC(=O)c2ccccc2)CCC[C@H]1C[C@H](O)c1ccccc1`, the Potency result in test [1], in [10] and in test [4] was “inactive” in each case. Besides, the Potency in test [2] is 26.6 µM (active).

Turning to `CCCCCCCCCCCCCCCCCCOCC(COP(=O)([O-])OCC[N+](C)(C)C)OC` (centres undefined), the Potency entry in test [1], in test [2], in test [10], in [4] and in test [5] was “inactive” in each case.

With `Nc1cc(Cl)c(NC2=NCCN2)c(Cl)c1`, the Potency entry in test [1], in [2], in test [3], in test [4] and in test [5] was “inactive” each time.

`CCCCCCCCCC(=O)NO`: the Potency result in [1], in [2], in test [3], in test [4] and in test [5] was “inactive” throughout.

For the compound `CN(C/C=C/c1ccccc1)Cc1cccc2ccccc12`, the Potency result in test [1], in [4] and in [5] was “inactive” each time. Also, the Potency in [2] and in test [3] was 26.6 µM (active) in each case.

With `O=C(O)c1cc(O)c2c(c1)[C@H]([C@H]1c3cc(C(=O)O)cc(O)c3C(=O)c3c(O[C@@H]4O[C@H](CO)[C@@H](O)[C@H](O)[C@H]4O)cccc31)c1cccc(O[C@@H]3O[C@H](CO)[C@@H](O)[C@H](O)[C@H]3O)c1C2=O`, the Potency result in [1], in [2], in [10], in [3] and in test [5] was “inactive” in each case.

With `O=C1c2ccccc2C(=O)C1c1ccc(F)cc1`, the Potency result in test [1], in [2], in [3], in test [4], in [6] and in test [8] was “inactive” each time. The Potency entry in test [9], in [5] and in test [7] was “inactive” in each case.

`NCC1CCC(C(=O)O)CC1` (centres undefined): the Potency entry in test [1], in [2], in [10], in test [3] and in [5] was “inactive” each time.

As to `Cc1c(O)c(=O)ccn1C`, the Potency result in test [1], in [2], in [3], in [4] and in test [5] was “inactive” in each case.

In the case of `CO/N=C(\C(=O)N[C@@H]1C(=O)N2C(C(=O)O)=C(CSc3nc(C)c(CC(=O)O)s3)CS[C@H]12)c1csc(N)n1`, the Potency entry in test [1], in test [2], in test [3], in test [4] and in [5] was “inactive” each time.

Regarding `COc1ccc(/C=C/C(=O)Nc2ccccc2C(=O)O)cc1OC`, the Potency entry in test [1], in test [2], in test [4], in [9], in test [5] and in test [7] was “inactive” each time.

Regarding `NCCCC(=O)O`, the Potency result in test [1], in [2], in test [3], in test [4] and in test [5] was “inactive” each time.

Regarding `C=C(Nc1ccc(OCC)cc1)Nc1ccc(OCC)cc1`, the Potency entry in [1], in test [4] and in test [5] was “inactive” in each case. Also, the Potency is 29.8 µM (active) and 23.7 µM (active) in test [2]; 23.7 µM (active) in [3].

With `CC[C@H]1OC(=O)C[C@@H](O)[C@H](C)[C@@H](O[C@@H]2O[C@H](C)[C@@H](O)[C@H](N(C)C)[C@H]2O)[C@@H](CCN2C[C@H](C)C[C@H](C)C2)C[C@@H](C)C(=O)/C=C/C(C)=C/[C@@H]1CO[C@@H]1O[C@H](C)[C@@H](O)[C@@H](OC)[C@H]1OC`, the Potency result in test [1], in test [2], in test [6], in [8], in test [5] and in [7] was “inactive” in each case.

As to `O=C1CCCCCCCCCCCCCC1`, the Potency entry in test [1], in test [2], in [4] and in test [5] was “inactive” each time.

Regarding `CC(C)=CCC/C(C)=C/CC/C(C)=C/CC/C(C)=C/CC1=C(C)C(=O)c2ccccc2C1=O`, the Potency entry in [1], in [4] and in test [5] was “inactive” each time. In [2], the Potency was 29.8 µM (active) and 10.6 µM (active).

Consider `C=CC[N+]1([C@H]2C[C@H]3[C@@H]4CC[C@H]5C[C@H](O)[C@@H](N6CCOCC6)C[C@]5(C)[C@H]4CC[C@]3(C)[C@H]2OC(C)=O)CCCC1`, for which the Potency entry in test [1], in test [10], in test [3], in test [4] and in test [5] was “inactive” in each case.

As for `C[S+](C)CCC(N)C(=O)O` (centres undefined), the Potency result in test [1], in [2], in [3], in [4] and in [5] was “inactive” in each case.

For `O=C1CCC(c2ccccc2)(C2CCN(Cc3ccccc3)CC2)C(=O)N1` (centres undefined), the Potency entry in test [1], in test [10], in test [4] and in test [5] was “inactive” each time.

For `CCC(O)c1ccccc1` (centres undefined), the Potency result in [1], in [10], in [3] and in test [5] was “inactive” in each case.

For the compound `c1ccc2c(c1)OCC(CN1CCCCC1)O2` (centres undefined), the Potency entry in [1], in [2], in [4], in test [6], in test [9] and in test [5] was “inactive” throughout. For the same compound, the Potency result in test [7] was “inactive”.

For `O=C(O)[C@H]1CN(C/C=C/P(=O)(O)O)CCN1`, the Potency entry in test [1], in [2], in test [3], in [4] and in test [5] was “inactive” throughout.

Take `CCSCC`: the Potency entry in test [1], in test [2], in [3] and in test [5] was “inactive” each time.

For the compound `O=C1CCC/C=C\CCCCCCCCCC1`, the Potency entry in test [1], in test [2] and in test [5] was “inactive” throughout.

For the compound `C[Se]CC[C@H](N)C(=O)O`, the Potency result in test [1], in test [2], in [3] and in [5] was “inactive” each time.

For the compound `CC1(C)S[C@@H]2[C@H](N3C(=O)C(c4ccccc4)NC3(C)C)C(=O)N2[C@H]1C(=O)O` (some centres undefined), the Potency result in test [1], in test [2], in test [3], in [4] and in test [5] was “inactive” in each case.

For `CC(=O)Oc1cc(C(F)(F)F)ccc1C(=O)O`, the Potency entry in test [1], in [2], in test [3], in [4] and in test [5] was “inactive” throughout.

Take `COC1[C@@H](O[C@@H]2O[C@H](C)[C@@H](O[C@H]3C[C@@](C)(O)[C@H](OC(=O)CC(C)C)[C@H](C)O3)[C@H](N(C)C)[C@H]2O)[C@@H](CC=O)C[C@@H](C)[C@@H](O)/C=C/C=C/C[C@@H](C)OC(=O)C[C@H]1OC(C)=O` (some centres undefined): the Potency result in [1], in [10], in test [3] and in test [5] was “inactive” each time.

Take `N[C@@H](Cc1ccc(O)c(O)c1)C(=O)O`: the Potency entry in test [1], in [10], in [3], in test [4] and in [5] was “inactive” throughout.

With `NC(=O)[C@@H]1C[C@]2(NC(=O)NC2=O)c2cc(F)ccc2O1`, the Potency entry in test [1], in [2], in test [3], in [4] and in [5] was “inactive” each time.
